Experimental data reported in the supplement of paper PMC8728848.
This is one part of a sample in which the strongest signals are shown more often than they occur.

Columns and labels:
Assay in all cases: glycan array binding signal (z-score within array); higher = stronger binding
Conditions in all cases: glycan notation: IUPAC condensed, linker removed
[1] = biological target: Fuc(a1-2)Gal(b1-3)GalNAc(b1-3)Gal
Summary of the method: (§1)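 Glycan array data came from 3228 arrays in the Consortium for Functional Glycomics database, and only arrays with an available protein sequence were kept. Glycan names were put into IUPAC-condensed notation, and columns mapping to the same glycan were averaged. The binding signal is a within-array Z-score, averaged across arrays of one protein sequence run at different concentrations or buffers and across linkers. A negative Z-score can be read as non-binding.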

[2] = biological target: Fuc(a1-2)Gal(b1-3)GlcNAc(b1-2)Man(a1-3)[Fuc(a1-2)Gal(b1-3)GlcNAc(b1-2)Man(a1-6)]Man(b1-4)GlcNAc(b1-4)GlcNAc
Summary of the method: as §1

[3] = biological target: Fuc(a1-2)Gal(b1-4)[Fuc(a1-3)]GlcNAc(b1-3)GalNAc
Summary of the method: as §1

[4] = biological target: Fuc(a1-2)Gal6S(b1-3)GlcNAc
Summary of the method: as §1

[5] = biological target: Fuc(a1-2)[Gal(a1-3)]Gal(b1-4)GlcNAc(b1-6)GalNAc
Summary of the method: as §1

[6] = biological target: Fuc(a1-2)[GalNAc(a1-3)]Gal(b1-3)GlcNAc(b1-2)Man(a1-3)[Fuc(a1-2)[GalNAc(a1-3)]Gal(b1-3)GlcNAc(b1-2)Man(a1-6)]Man(b1-4)GlcNAc(b1-4)GlcNAc
Summary of the method: as §1

[7] = biological target: Fuc(a1-2)[GalNAc(a1-3)]Gal(b1-3)GlcNAc(b1-3)GalNAc
Summary of the method: as §1

[8] = biological target: Fuc(a1-2)[GalNAc(a1-3)]Gal(b1-4)Glc
Summary of the method: as §1

[9] = biological target: Fuc(a1-2)[GalNAc(a1-3)]Gal(b1-4)GlcNAc(b1-3)Gal(b1-4)GlcNAc
Summary of the method: as §1

[10] = biological target: Fuc(a1-2)[GalNAc(a1-3)]Gal(b1-4)[Fuc(a1-3)]GlcNAc(b1-3)GalNAc
Summary of the method: as §1

[11] = biological target: Fuc(a1-3)[Gal(b1-4)]GlcNAc(b1-4)Gal(b1-4)[Fuc(a1-3)]GlcNAc
Summary of the method: as §1

[12] = biological target: Fuc(a1-3)[Gal(b1-4)]GlcNAc(b1-6)GalNAc
Summary of the method: as §1

[13] = biological target: Fuc(a1-3)[Gal(b1-4)]GlcNAc6S
Summary of the method: as §1

[14] = biological target: Gal(a1-2)Gal
Summary of the method: as §1

[15] = biological target: Gal(a1-3)Gal(b1-3)GlcNAc(b1-2)Man(a1-3)[Gal(a1-3)Gal(b1-3)GlcNAc(b1-2)Man(a1-6)]Man(b1-4)GlcNAc(b1-4)GlcNAc
Summary of the method: as §1

[16] = biological target: Gal(a1-3)Gal(b1-4)GlcNAc
Summary of the method: as §1

[17] = biological target: Gal(b1-3)Gal
Summary of the method: as §1

[18] = biological target: Gal(b1-3)GlcNAc(b1-2)Man(a1-3)[GlcNAc(b1-4)][Gal(b1-3)GlcNAc(b1-2)Man(a1-6)]Man(b1-4)GlcNAc(b1-4)GlcNAc
Summary of the method: as §1

[19] = biological target: Gal(b1-3)[GlcNAc(b1-6)]GalNAc
Summary of the method: as §1

[20] = biological target: Gal(b1-4)GlcNAc(b1-3)Gal(b1-4)GlcNAc
Summary of the method: as §1

[21] = biological target: Gal(b1-4)GlcNAc(b1-3)GalNAc
Summary of the method: as §1

[22] = biological target: Gal6S(b1-4)Glc
Summary of the method: as §1

[23] = biological target: GalNAc(a1-3)GalNAc(b1-3)Gal(a1-4)Gal(b1-4)Glc
Summary of the method: as §1

[24] = biological target: GalNAc(b1-3)Gal(a1-4)Gal(b1-4)GlcNAc(b1-3)Gal(b1-4)Glc
Summary of the method: as §1

[25] = biological target: GalNAc6S(b1-4)GlcNAc
Summary of the method: as §1

[26] = biological target: GlcNAc(a1-4)Gal(b1-4)GalNAc
Summary of the method: as §1

[27] = biological target: GlcNAc(a1-4)Gal(b1-4)GlcNAc(b1-3)Gal(b1-4)[Fuc(a1-3)]GlcNAc(b1-3)Gal(b1-4)[Fuc(a1-3)]GlcNAc
Summary of the method: as §1

[28] = biological target: GlcNAc(b1-3)Gal(b1-4)GlcNAc
Summary of the method: as §1

[29] = biological target: GlcNAc(b1-3)Gal(b1-4)GlcNAc(b1-3)Gal(b1-4)GlcNAc
Summary of the method: as §1

[30] = biological target: GlcNAc(b1-6)GalNAc
Summary of the method: as §1

B1: PitA (Streptococcus oralis), G3F8D8 (protein)
chain: MNIRFDFKKVQIIARRLVTLLAILFLCAPISLLNADSTTEPQTTLHKTITPISGQDDKYELSLDITSKLGTETQTDPLDVVLVADLSGSMQNQDVQSFDGRTISRIDALKNTLRGTNGRKGLIDTILSNSNNRLSMVGFGGKIDNKKVDQYWDGNKWRLFRPYWPYERMTKYYDGVSPWDDANTILGWSNNARAAKTAVYNMSIAGGNSIGTESGIGTGTNIGAGLTLANQLMGSARSNAKKVVILLSDGFANMVYDANGYTIYNYNNEDPNIETAPQWFWDRLNNNLNSLSYSLAPTLDGFYSIKFRYSNNVDSITSLQYYMRQHNASIPNEIFSANDEDQLRDSFKDITDKILPLGIHHVSIKDVLSKYVQLLPNGSSEFRVVKEKDGSSEILIENQVTFDTKTTSEGLVEVTAKFSPNYSLEDGARYVLKFTVTSSQEALDAIAGDKKLEAGDAEGSDVNKLYSNKGASVTYSYGIGNSQTKTKEYSDNPTFKPSDPLTVPVEVEWQGVTGARTVITADQPSNVELKLVQKNKNGGSDNQDYRKTNVNVSKNVSNETRNFEKVAKGYQYDLIAPDVPAFTKEIKNVGTESKPSFKVIYKQLPSLTIKKVLEAENNLNKEFRIKVKLTSPDSKPLNGTFGEITVVNGEAEIRVEKRKRWEGILSYLPRGTHYKVEEEAASTNGYHVTYENQEGDLNKDETSIVTNHKLPSLSVTKKVTGVFANLLKSFKITINIRDAQNSPLNGTYTATVNNKRTPLQFTNGRASIDLNKDQTIKIYGLPLDSHYTVEEESNSSRGYQVSYENQEGKLDGDKSATVTNNKNSVPETGVDFLSSTLMLGIILPLGGIFFTILLGYLVVHRRK
With B1 the “glycan array binding signal (z-score)” value [1] was 10.3, the “glycan array binding signal (z-score)” value [2] was 0.06 and the “glycan array binding signal (z-score)” value [3] was 7.27. For the same binder, the “glycan array binding signal (z-score)” value [4] was -0.656, the “glycan array binding signal (z-score)” value [5] was 0.131 and the “glycan array binding signal (z-score)” value [6] was -0.473. For the same binder, the “glycan array binding signal (z-score)” value [7] was 4.75, the “glycan array binding signal (z-score)” value [8] was -0.125 and the “glycan array binding signal (z-score)” value [9] was -0.715. The “glycan array binding signal (z-score)” value [10] was 5.3, the “glycan array binding signal (z-score)” value [11] was 0.05 and the “glycan array binding signal (z-score)” value [12] was 4.67. For the same binder, the “glycan array binding signal (z-score)” value [13] was 0.782, the “glycan array binding signal (z-score)” value [14] was -0.212 and the “glycan array binding signal (z-score)” value [15] was 3.83. For the same binder, the “glycan array binding signal (z-score)” value [16] was -0.128, the “glycan array binding signal (z-score)” value [17] was -0.7 and the “glycan array binding signal (z-score)” value [18] was 1.74. The “glycan array binding signal (z-score)” value [19] was -0.437, the “glycan array binding signal (z-score)” value [20] was -0.586 and the “glycan array binding signal (z-score)” value [21] was -0.575. The “glycan array binding signal (z-score)” value [22] was -0.151, the “glycan array binding signal (z-score)” value [23] was -0.395 and the “glycan array binding signal (z-score)” value [24] was 0.654. The “glycan array binding signal (z-score)” value [25] was 0.019, the “glycan array binding signal (z-score)” value [26] was 5.14 and the “glycan array binding signal (z-score)” value [27] was 3.75. For the same binder, the “glycan array binding signal (z-score)” value [28] was -0.199, the “glycan array binding signal (z-score)” value [29] was -0.259 and the “glycan array binding signal (z-score)” value [30] was 0.138.
